Measurements reported in PubChem BioAssay (Tox21).
Results filed as inconclusive are left out. Where a call stands in place of a potency, no number is given. A structure can be active in one record and inactive in another. Active and inactive are the calls of the source. Unless noted, calls come from the whole dose curve.

Test: qHTS assay to identify small molecule agonists of the hypoxia (HIF-1) signaling pathway - cell viability counter screen (AID 1224844); note: nearly all actives have a fitted effect of over 50% in size
Settings: HRE-bla ME-180 viability, CellTiter-Glo luminescence, 17 h; series mostly up to 76.8 µM
Method in brief: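 Same wells as the HIF-1 reporter screen; ME-180 cells carrying HRE-bla, 17 hr treatment at 37C; CellTiter-Glo luminescence read after 30 min at room temperature.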
For `C=CCN=C=S`, the Potency was “inactive”. With `COc1nc(NC(C)C)nc(NC(C)C)n1` the Potency was “inactive”. In the case of `ClC(Cl)c1ccccc1`, the Potency is reported as “inactive”. In the case of `O=P1(NCCCl)OCCCN1CCCl` (stereo not given), the Potency is reported as “inactive”. With `CN(C)C(=O)Nc1cccc(C(F)(F)F)c1` the Potency was “inactive”. In the case of `COC(C)(C)CCCC(C)C/C=C/C(C)=C/C(=O)OC(C)C` (stereo not given), the Potency is reported as “inactive”. In the case of `Cc1cc(O)ccc1Cl`, the Potency is reported as “inactive”. For `O=C(O)Cc1ccccc1`, the Potency was “inactive”. For `OC[C@@H](O)[C@H]1O[C@@H]2O[C@H](C(Cl)(Cl)Cl)O[C@@H]2[C@H]1O`, the Potency was “inactive”. In the case of `CNC(=O)O/N=C(\SC)C(=O)N(C)C`, the Potency is reported as “inactive”. For `CCOc1ccc(N)cc1`, the Potency was “inactive”. With `CN(C)NC(=O)CCC(=O)O` the Potency was “inactive”. For `Sc1ccccc1`, the Potency was “inactive”. In the case of `Cc1ccc(N)cc1`, the Potency is reported as “inactive”. In the case of `CNC(=O)Oc1cccc2ccccc12`, the Potency is reported as “inactive”. With `Cc1ccc(O)c(C)c1` the Potency was “inactive”. For `OCC(O)CCl` (stereo not given), the Potency was “inactive”. In the case of `Nc1cc(Cl)cc(Cl)c1`, the Potency is reported as “inactive”. For `N#Cc1ccccn1`, the Potency was “inactive”. For `COC(=O)Nc1cccc(OC(=O)Nc2cccc(C)c2)c1`, the Potency was “inactive”. For `CC(=O)/C=C/c1ccccc1`, the Potency was “inactive”. With `CC[N+](=O)[O-]` the Potency was “inactive”. In the case of `COS(=O)(=O)OC`, the Potency is reported as “inactive”. In the case of `C=C(C)C(=O)OCC(CC)CCCC` (stereo not given), the Potency is reported as “inactive”. For `OCCCCO`, the Potency was “inactive”. With `OCc1ccco1` the Potency was “inactive”. In the case of `CC(C)CCCCCCOC(=O)c1ccccc1C(=O)OCCCCCCC(C)C`, the Potency is reported as “inactive”. For `CN(C)C(=O)Cl`, the Potency was “inactive”. For `CCCOC(=O)c1ccccc1C(=O)OCCC`, the Potency was “inactive”. For `CCNc1nc(Cl)nc(NC(C)C)n1`, the Potency was “inactive”.

Test: qHTS assay to identify small molecule agonists of H2AX (AID 1224845; active = well fitted activation curve with a large enough effect in the signal ratio in the repeat runs, not every such curve was filed as active; the % refers to the signal ratio; note: potency is the fitted concentration of half-maximal effect)
Settings: CHO-K1 phospho-H2AX Ser139 HTRF, 3 h; series mostly up to 154 µM
Method in brief: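 Wild-type CHO-K1 cells plated overnight, then exposed 3 hr at 37C to compounds at 15 concentrations (0.76% DMSO). Lysed, then HTRF anti-pH2AX(S139)-cryptate/anti-H2AX-d2 detection after 24 hr at room temperature; emissions 665 and 620 nm.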
In the case of `C=CCN=C=S`, the Potency is reported as “inactive”. With `COc1nc(NC(C)C)nc(NC(C)C)n1` the Potency was “inactive”. For `ClC(Cl)c1ccccc1`, the Potency was “inactive”. With `O=P1(NCCCl)OCCCN1CCCl` (stereo not given) the Potency was “inactive”. With `CN(C)C(=O)Nc1cccc(C(F)(F)F)c1` the Potency was “inactive”. For `COC(C)(C)CCCC(C)C/C=C/C(C)=C/C(=O)OC(C)C` (stereo not given), the Potency was “inactive”. In the case of `Cc1cc(O)ccc1Cl`, the Potency is reported as “inactive”. For `O=C(O)Cc1ccccc1`, the Potency was “inactive”. With `OC[C@@H](O)[C@H]1O[C@@H]2O[C@H](C(Cl)(Cl)Cl)O[C@@H]2[C@H]1O` the Potency was “inactive”. In the case of `CNC(=O)O/N=C(\SC)C(=O)N(C)C`, the Potency is reported as “inactive”. For `CCOc1ccc(N)cc1`, the Potency was “inactive”. With `CN(C)NC(=O)CCC(=O)O` the Potency was “inactive”. With `Sc1ccccc1` the Potency was “inactive”. In the case of `Cc1ccc(N)cc1`, the Potency is reported as “inactive”. In the case of `CNC(=O)Oc1cccc2ccccc12`, the Potency is reported as 99.8 µM (active) and inactive. With `Cc1ccc(O)c(C)c1` the Potency was “inactive”. In the case of `OCC(O)CCl` (stereo not given), the Potency is reported as “inactive”. For `Nc1cc(Cl)cc(Cl)c1`, the Potency was “inactive”. With `N#Cc1ccccn1` the Potency was “inactive”. For `COC(=O)Nc1cccc(OC(=O)Nc2cccc(C)c2)c1`, the Potency was “inactive”. For `CC(=O)/C=C/c1ccccc1`, the Potency was “inactive”. For `CC[N+](=O)[O-]`, the Potency was “inactive”. For `COS(=O)(=O)OC`, the Potency was “inactive”. In the case of `C=C(C)C(=O)OCC(CC)CCCC` (stereo not given), the Potency is reported as “inactive”. With `OCCCCO` the Potency was “inactive”. With `OCc1ccco1` the Potency was “inactive”. For `CC(C)CCCCCCOC(=O)c1ccccc1C(=O)OCCCCCCC(C)C`, the Potency was “inactive”. With `CN(C)C(=O)Cl` the Potency was “inactive”. In the case of `CCCOC(=O)c1ccccc1C(=O)OCCC`, the Potency is reported as “inactive”. For `CCNc1nc(Cl)nc(NC(C)C)n1`, the Potency was “inactive”.

Test: qHTS assay to identify small molecule agonists of the hypoxia (HIF-1) signaling pathway (AID 1224846; active = well fitted activation curve with a large enough effect in the signal ratio in the repeat runs, not every such curve was filed as active; the % refers to the signal ratio)
Settings: HRE-bla ME-180 cells, beta-lactamase ratio, 17 h; series mostly up to 76.8 µM
Method in brief: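 In ME-180 cells bearing an HRE-bla construct, 17 h treatment with DMSO-dissolved compounds at 37C was followed by CCF4-AM loading to quantify reporter induction.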
In the case of `C=CCN=C=S`, the outcome is reported as “inactive”. For `COc1nc(NC(C)C)nc(NC(C)C)n1`, the outcome was “inactive”. With `ClC(Cl)c1ccccc1` the outcome was “inactive”. With `O=P1(NCCCl)OCCCN1CCCl` (stereo not given) the outcome was “inactive”. In the case of `CN(C)C(=O)Nc1cccc(C(F)(F)F)c1`, the outcome is reported as “inactive”. In the case of `COC(C)(C)CCCC(C)C/C=C/C(C)=C/C(=O)OC(C)C` (stereo not given), the outcome is reported as “inactive”. For `Cc1cc(O)ccc1Cl`, the outcome was “inactive”. In the case of `O=C(O)Cc1ccccc1`, the outcome is reported as “inactive”. For `OC[C@@H](O)[C@H]1O[C@@H]2O[C@H](C(Cl)(Cl)Cl)O[C@@H]2[C@H]1O`, the outcome was “inactive”. With `CNC(=O)O/N=C(\SC)C(=O)N(C)C` the outcome was “inactive”. With `CCOc1ccc(N)cc1` the outcome was “inactive”. For `CN(C)NC(=O)CCC(=O)O`, the outcome was “inactive”. In the case of `Sc1ccccc1`, the outcome is reported as “inactive”. For `Cc1ccc(N)cc1`, the outcome was “inactive”. In the case of `CNC(=O)Oc1cccc2ccccc12`, the outcome is reported as “inactive”. In the case of `Cc1ccc(O)c(C)c1`, the outcome is reported as “inactive”. In the case of `OCC(O)CCl` (stereo not given), the outcome is reported as “inactive”. In the case of `Nc1cc(Cl)cc(Cl)c1`, the outcome is reported as “inactive”. In the case of `N#Cc1ccccn1`, the outcome is reported as “inactive”. For `COC(=O)Nc1cccc(OC(=O)Nc2cccc(C)c2)c1`, the outcome was “inactive”. In the case of `CC(=O)/C=C/c1ccccc1`, the outcome is reported as “inactive”. In the case of `CC[N+](=O)[O-]`, the outcome is reported as “inactive”. For `COS(=O)(=O)OC`, the outcome was “inactive”. In the case of `C=C(C)C(=O)OCC(CC)CCCC` (stereo not given), the outcome is reported as “inactive”. In the case of `OCCCCO`, the outcome is reported as “inactive”. For `OCc1ccco1`, the outcome was “inactive”. In the case of `CC(C)CCCCCCOC(=O)c1ccccc1C(=O)OCCCCCCC(C)C`, the outcome is reported as “inactive”. With `CN(C)C(=O)Cl` the outcome was “inactive”. With `CCCOC(=O)c1ccccc1C(=O)OCCC` the outcome was “inactive”. For `CCNc1nc(Cl)nc(NC(C)C)n1`, the outcome was “inactive”.

Test: qHTS assay to identify small molecule agonists of H2AX - cell viability counter screen (AID 1224847); note: top concentration of the series differs between compounds; nearly all actives have a fitted effect of over 30% in size
Settings: CHO-K1 viability, CellTiter-Glo luminescence, 3 h; series mostly up to 154 µM
Method in brief: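 After overnight plating of 1000 CHO-K1 cells per well, a 15-concentration compound series was applied for 3 hr at 37C. Luminescence from CellTiter-Glo, read following 30 min at room temperature, reflected cell viability.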
For `C=CCN=C=S`, the Potency was “inactive”. In the case of `COc1nc(NC(C)C)nc(NC(C)C)n1`, the Potency is reported as “inactive”. With `ClC(Cl)c1ccccc1` the Potency was “inactive”. In the case of `O=P1(NCCCl)OCCCN1CCCl` (stereo not given), the Potency is reported as “inactive”. For `CN(C)C(=O)Nc1cccc(C(F)(F)F)c1`, the Potency was “inactive”. With `COC(C)(C)CCCC(C)C/C=C/C(C)=C/C(=O)OC(C)C` (stereo not given) the Potency was “inactive”. For `Cc1cc(O)ccc1Cl`, the Potency was “inactive”. In the case of `O=C(O)Cc1ccccc1`, the Potency is reported as “inactive”. For `OC[C@@H](O)[C@H]1O[C@@H]2O[C@H](C(Cl)(Cl)Cl)O[C@@H]2[C@H]1O`, the Potency was “inactive”. With `CNC(=O)O/N=C(\SC)C(=O)N(C)C` the Potency was “inactive”. For `CCOc1ccc(N)cc1`, the Potency was “inactive”. For `CN(C)NC(=O)CCC(=O)O`, the Potency was “inactive”. With `Sc1ccccc1` the Potency was “inactive”. For `Cc1ccc(N)cc1`, the Potency was “inactive”. In the case of `CNC(=O)Oc1cccc2ccccc12`, the Potency is reported as “inactive”. For `Cc1ccc(O)c(C)c1`, the Potency was “inactive”. For `OCC(O)CCl` (stereo not given), the Potency was “inactive”. For `Nc1cc(Cl)cc(Cl)c1`, the Potency was “inactive”. In the case of `N#Cc1ccccn1`, the Potency is reported as “inactive”. In the case of `COC(=O)Nc1cccc(OC(=O)Nc2cccc(C)c2)c1`, the Potency is reported as “inactive”. For `CC(=O)/C=C/c1ccccc1`, the Potency was “inactive”. With `CC[N+](=O)[O-]` the Potency was “inactive”. In the case of `COS(=O)(=O)OC`, the Potency is reported as “inactive”. In the case of `C=C(C)C(=O)OCC(CC)CCCC` (stereo not given), the Potency is reported as “inactive”. In the case of `OCCCCO`, the Potency is reported as “inactive”. With `OCc1ccco1` the Potency was “inactive”. With `CC(C)CCCCCCOC(=O)c1ccccc1C(=O)OCCCCCCC(C)C` the Potency was “inactive”. In the case of `CN(C)C(=O)Cl`, the Potency is reported as “inactive”. With `CCCOC(=O)c1ccccc1C(=O)OCCC` the Potency was “inactive”. In the case of `CCNc1nc(Cl)nc(NC(C)C)n1`, the Potency is reported as “inactive”.
